Compound activity: PubChem BioAssay, National Center for Advancing Translational Sciences (NCATS)
CtBP-E1A blk = qHTS Assay for Inhibitors of the CtBP/E1A Interaction; CtBP / adenovirus E1A interaction (AlphaScreen); AlphaScreen GST-E1A/His-CtBP binding, 1536-well; active compounds read low; AID 651724, 2012; 0.49% of 340,000 active; activity change, % (no concentration beside the values); in the data active means activity change below about -65%; inconclusive means mostly about -30% to -63%
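Homogeneous bead-based format: GST-tagged E1A captured on glutathione donor beads, His-tagged CtBP on nickel acceptor beads; compounds precede bead addition by 2 h at 37 °C.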
BAZ2B inh = qHTS Assay for Inhibitors of BAZ2B; Potency, µM (series often up to 114 µM), usual class: inhibitors; Bromodomain adjacent to zinc finger domain protein 2B (Homo sapiens), Q9UIF8; 4.4% of 360,000 active; AlphaScreen BAZ2B-H3K14Ac peptide displacement; further: nearly all actives have a fitted effect of over 60% in size
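Protein-peptide AlphaScreen: BAZ2B 50 nM, b-H3K14Ac 50 nM, 1x PBS pH 7.4 + 0.01% Tween-20. Preincubation 30 min RT; cpd 30 min RT (top 110 uM); beads 20 min RT, light-protected.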
Six1-Eya2 inh = qHTS Assay for Inhibitors of the Six1/Eya2 Interaction | Homeobox protein SIX1 (Homo sapiens) + Protein phosphatase EYA2 (Homo sapiens), … | AlphaScreen GST-Six1/His-Eya2 binding, biochemical; active compounds read low | activity change, % (test concentration not listed) | 0.56% of 360,000 active | AID 651725, 2012; in the data active means activity change below about -65%; inconclusive means mostly about -30% to -63%
Target sequence (O00167 whole entry, looked up): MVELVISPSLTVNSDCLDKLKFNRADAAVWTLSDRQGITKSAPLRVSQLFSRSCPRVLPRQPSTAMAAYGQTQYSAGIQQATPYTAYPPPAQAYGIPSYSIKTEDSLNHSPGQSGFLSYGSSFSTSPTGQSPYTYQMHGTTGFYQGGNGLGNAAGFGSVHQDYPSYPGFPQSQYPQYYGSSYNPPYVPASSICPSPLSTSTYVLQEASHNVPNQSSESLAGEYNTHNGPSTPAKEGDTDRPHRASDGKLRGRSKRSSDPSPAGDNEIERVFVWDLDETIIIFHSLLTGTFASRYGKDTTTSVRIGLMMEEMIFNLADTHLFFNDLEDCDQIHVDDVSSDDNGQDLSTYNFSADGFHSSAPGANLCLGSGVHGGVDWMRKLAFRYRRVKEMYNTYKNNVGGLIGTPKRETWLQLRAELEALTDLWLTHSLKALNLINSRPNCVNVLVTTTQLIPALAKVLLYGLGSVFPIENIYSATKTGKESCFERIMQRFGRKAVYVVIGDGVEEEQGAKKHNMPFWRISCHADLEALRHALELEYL
Target sequence (Q15475 whole entry, looked up): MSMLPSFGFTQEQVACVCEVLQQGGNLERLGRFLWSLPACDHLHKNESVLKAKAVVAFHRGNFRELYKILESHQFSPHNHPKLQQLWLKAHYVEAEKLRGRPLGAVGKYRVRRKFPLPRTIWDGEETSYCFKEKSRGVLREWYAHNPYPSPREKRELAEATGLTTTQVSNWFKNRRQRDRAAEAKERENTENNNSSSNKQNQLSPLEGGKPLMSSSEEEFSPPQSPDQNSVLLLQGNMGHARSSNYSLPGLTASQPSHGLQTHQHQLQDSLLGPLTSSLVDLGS
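AlphaScreen with GST-Six1 and His-Eya2 (5X mix: 250 nM and 500 nM), glutathione donor and nickel acceptor beads; buffer 50 mM Tris pH 8.0, 300 mM NaCl, 1 mM TCEP; 1 h at 37 C in the dark.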
HP1b binding inh = HTS for Inhibitors of HP1-beta Chromodomain Interactions with Methylated Histone Tails | 0.56% of 390,000 active | Chromobox protein homolog 1 (Homo sapiens), P83916 | AlphaScreen HP1-beta / biotin-H3K9me3 peptide binding | Potency, µM (titrated, usually from 114 µM), usual class: inhibitors; further: nearly all actives have a fitted effect of over 70% in size
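AlphaScreen: HP1-beta (50 nM) preformed 30 min with biotin-H3(1-18)K9me3 peptide (50 nM) in PBS pH 7.4, 0.01% Tween-20. Compound added for 30 min at RT, then streptavidin donor/nickel chelate acceptor beads (10 ug/mL) for 30 min.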
G9a inh = qHTS Assay for Inhibitors of Histone Lysine Methyltransferase G9a. AID 504332, 2011. G9a H3K9 monomethylation, AlphaScreen, 2 h. Histone-lysine N-methyltransferase EHMT2 (Homo sapiens), Q96KQ7. 8.8% of 350,000 active. Potency, µM (series often up to 102 µM), most hits filed as inhibitors; further: nearly all actives have a fitted effect of over 75% in size
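Chemiluminescent proximity detection of H3K9 monomethylation, read after 10 min bead incubation in the dark. Reaction: 20 nM G9a, 500 nM biotin-H3K9 peptide, 20 uM SAM cofactor, 2 h, room temperature, following 15 min enzyme-compound preincubation.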
JMJD2A Tudor inh = qHTS Assay for Inhibitors of JMJD2A-Tudor Domain; AlphaScreen JMJD2A-Tudor / H3K4me3 peptide binding; Potency, µM (highest dose often 114 µM), most hits filed as inhibitors; 4.4% of 390,000 active; AID 504339, 2011; further: nearly all actives have a fitted effect of over 50% in size
Hits are given with their value; i = inactive; ? = inconclusive; nt = no result shown; [ ] = remark or other dose. Rows were chosen to be rich in hits. Some 10% of all compounds tested hit in one or more screens of this group. Unless noted, the call rests on the fitted dose curve; in most records, active means well fitted inhibition curve with a large enough effect; inconclusive means small, poorly fitted or top-dose-only effect; inactive means no such curve, though single readings can be large or run the other way.

SMILES	CtBP-E1A blk	BAZ2B inh	Six1-Eya2 inh	HP1b binding inh	G9a inh	JMJD2A Tudor inh
CCc1cc2c(=O)c(-c3nc4ccccc4n3C)c(COCC(=O)O)oc2cc1O	i	?	i	i	i	?
CCOc1ccc(S(=O)(=O)NCC(c2ccc(N(C)C)cc2)N2CCc3ccccc32)cc1 (centres undefined)	nt	6.3µM	nt	?	?	13µM
COc1ccc(S(=O)(=O)N2CCN(Cc3ccc(Cl)cc3)CC2)cc1	i	?	i	?	2.51µM	10µM
Cc1nonc1CN(C)C(=O)c1ccc(OC2CCN(Cc3ccccn3)CC2)cc1	i	i	i	i	?	i
Cc1cc(NC(=O)CSc2nc3c(c(-c4cccnc4)c2C#N)CCC3)no1	i	79µM	i	i	i	?
COc1ccccc1CNc1nc(-c2ccco2)nn1C(=O)c1cc(OC)c(OC)c(OC)c1	nt	i	nt	i	?	i
COC(=O)C=CC(=NNc1ccccc1)c1ccccc1	i	nt	i	i	nt	i
Cc1cccc(C)c1-n1c(C)cc(/C=C2\NC(=O)NC2=O)c1C	i	40µM	i	i	?	50µM
CCc1ccc2c(CN(CC)Cc3nc4ccccc4c(=O)[nH]3)cc(=O)oc2c1	i	i	i	i	3.5µM	i[11.4 µM]
CN=C(Nc1cc(Cl)ccc1Cl)SC1CC(=O)N(c2ccc(C(=O)OC)cc2)C1=O (centres undefined)	i	i	i	i	50µM	i
Oc1c(C(c2ccc(Cl)cc2)N2CCCC2)sc2nc(-c3ccco3)nn12 (centres undefined)	nt	?	nt	i	?	i
O=C(Nc1ccc(N2CCOCC2)cc1)C1CCCN(S(=O)(=O)c2ccccc2)C1 (centres undefined)	i	i	i	i	i	i
COc1cccc2[nH]c(C(=O)NC(C)c3ccccc3)cc12 (centres undefined)	nt	i	i	i	i	i
CCn1c(C)[n+](CC)c2ccc(S(=O)(=O)N(C)C)cc21	i	?	i	i	45µM	i
C/C(=N\Nc1nc2ccccc2c(=O)n1O)c1ccco1	i	i	i	?	79.4µM	?
O=C1Nc2ccccc2/C1=N\N=C\c1ccc(O)c(O)c1	i	39.8µM	i	31.6µM	nt	?
COc1cccc(-c2ccc3ncnc(NCc4cnc(C)cn4)c3c2)c1	nt	nt	nt	nt	i[0.501 µM]	nt
CCOc1c(Br)cc(CNc2ccc(N3CCN(C(C)=O)CC3)cc2)cc1OC	i	39.8µM	i	i	28.2µM	50.1µM
O=C1NC(c2ccccc2)Nc2c1sc(=S)n2-c1ccccc1 (centres undefined)	nt	i	i	i	22µM	i[11.4 µM]
CC(NC(=O)Cn1ccc2cc(S(=O)(=O)N3CCCCCC3)ccc21)c1ccccc1 (centres undefined)	nt	i	nt	i	i	i
O=C(OCC(=O)N1N=C(c2ccc(Cl)cc2)CC1c1ccco1)c1ccco1 (centres undefined)	i	i	i	i	?	i
CC1CCCCN1S(=O)(=O)c1ccc2[nH]c(=O)cc(C(=O)NCCCN3CCCCCC3)c2c1 (centres undefined)	i	i	i	i	79µM	i
Cc1[nH]n(-c2ccccc2)c(=O)c1/C=N/c1nn[nH]n1	nt	?	i	i	50.1µM	i[11.4 µM]
CC(C)NC(=O)c1onc(CSc2nc3ccccc3[nH]2)c1C(=O)NC(C)C	i	i	i	i	50µM	i
COc1ccc2[nH]c(C(=O)NCCCn3ccnc3)cc2c1	i	i	i	i	50.1µM	i
SMILES	CtBP-E1A blk	BAZ2B inh	Six1-Eya2 inh	HP1b binding inh	G9a inh	JMJD2A Tudor inh
O=C1CC(c2ccc(O)c(O)c2)Oc2cc(O)cc(O)c21 (centres undefined)	i	i	i	i	i[2.33 µM]	79µM
Cc1cccc(NC(=O)Cn2nnc(-c3nc(-c4ccncc4)no3)c2N)c1	nt	?	nt	i	i	?
O=C(Nc1ccccc1Cl)c1c(F)c(F)c(F)c(F)c1F	i	nt	i	i	nt	i
CCc1ccccc1NNC(=O)c1sccc1Cl	nt	nt	nt	i	nt	i
CC(C)C(=O)Nc1cccc(NC(=S)NC(=O)c2ccc3c(c2)OCO3)c1	i	i	i	i	i	22µM
COC(=O)[C@@]1(Cc2ccc(F)cc2)[C@H]2c3cc(C(=O)N(C)C)n(CCc4ccc(OC)c(Br)c4)c3C[C@H]2CN1C(=O)c1ccccc1	i	?	i	i	25µM	?
CCC(CO)NCC#Cc1ccccc1 (centres undefined)	i	i	i	i	56.2µM	i
COc1cccc(NC(=O)C(Sc2nnc(Nc3ccccc3C)s2)c2ccccc2)c1 (centres undefined)	i	i	i	i	?	i
Cc1ccc(C(=O)Nc2ccc3c(c2)OCO3)cc1	i	i	i	i	?	i
O=C(COC(=O)c1ccco1)NCc1ccco1	i	i	i	i	i	i
CC(C)CN1CN(Cc2ccco2)CNC1=S	i	i	i	i	i	i
COc1ccc2c(c1)-c1nc(NC(=O)c3cc(Cl)ccc3OC)sc1CC2	nt	i	nt	i	20µM	i
CCCN1C(C(=O)c2ccccc2)=C(OC(=O)c2ccc(F)cc2)c2ccccc2S1(=O)=O	nt	i	nt	i	i	i
CN(C)c1ccc(/C=C/c2nc3ccccc3s2)cc1	?	31.6µM	?	39.8µM	i[0.501 µM]	20µM
COc1ccc(NC2=NC(=S)N(c3ccccc3C)C23CCCCC3)cc1	i	i	i	i	?	i
Cc1ccc(NC(=O)C(Cc2ccccc2)n2cccc2)cc1 (centres undefined)	i	i	i	i	i	i
COC(=O)c1scc(C)c1NC(=O)c1ccc(Cl)cc1	i	i	i	i	i[0.501 µM]	i
CC(C)Cc1csc(=S)[nH]1	i	nt	i	i	nt	3.98µM
COc1cc(NC(=O)c2ccc(-c3nc(CSc4ccccc4)c(C)o3)cc2)cc(OC)c1	nt	i	nt	i	i	i
